Assay outcomes deposited in PubChem BioAssay by Sanford-Burnham Center for Chemical Genomics.
Only some compounds are listed: those with a hit (about 31% of all), similar ones and a draw of the others.
CYP2C9 inhib = inhibitors of human CYP2C9. P11712. CYP2C9 Supersomes, luciferin-H conversion, luminescence. inhibition, % at 5 µM. actives 20% (n = 96,000). AID 777;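 active = blocking of liver enzyme CYP2C9 beyond about 50% at 5 µM, limit read from the data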
Target sequence (P11712 whole entry, looked up): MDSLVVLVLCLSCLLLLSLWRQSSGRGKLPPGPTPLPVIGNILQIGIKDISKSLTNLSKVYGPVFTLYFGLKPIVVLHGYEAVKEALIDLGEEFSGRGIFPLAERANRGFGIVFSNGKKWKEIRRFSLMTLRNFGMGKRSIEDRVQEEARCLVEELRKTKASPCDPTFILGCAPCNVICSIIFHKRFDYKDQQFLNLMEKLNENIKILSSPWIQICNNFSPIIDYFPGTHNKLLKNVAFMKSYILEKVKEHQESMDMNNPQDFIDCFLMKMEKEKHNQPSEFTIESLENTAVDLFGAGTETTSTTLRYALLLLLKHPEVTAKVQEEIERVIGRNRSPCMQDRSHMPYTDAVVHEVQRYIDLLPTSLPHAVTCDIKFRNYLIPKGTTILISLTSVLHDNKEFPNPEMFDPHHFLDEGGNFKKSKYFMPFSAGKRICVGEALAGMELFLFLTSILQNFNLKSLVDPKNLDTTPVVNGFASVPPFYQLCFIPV
CYP2C19 act = activators of human cytochrome P450 2C19 | activation factor at 5 µM | recombinant CYP2C19, luciferin-H EGE luminescence; active compounds read high; 0 = fully inhibited enzyme, 1 = untreated enzyme | 96,000 tested, under 10 active | P33261;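 active = activation factor of at least 2 at 5 µM in the primary screen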;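 also: 0 = wells with 2.5 mM tranylcypromine and 1 = vehicle-only wells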
CYP2C9 activ = CYP2C9 (human) activation; activation factor at 5 µM; P11712; actives 1.4% (n = 96,000); recombinant CYP2C9, luciferin-H conversion, luminescence; active compounds read high; factor 1 = untreated enzyme, 0 = blocked; AID 1024;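 active = activation factor of 2 or more for CYP2C9 at a 5 µM dose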;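 also: 0 = sulfaphenazole-blocked wells and 1 = vehicle-only wells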
CYP2C19 inhib = inhibitors of human CYP2C19; P33261; CYP2C19 Supersomes, luciferin-H EGE luminescence, 30 min; inhibition, % at 5 µM; actives 21% (n = 96,000);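 active = CYP2C19 inhibition above a set limit at 5 µM in the primary screen, cut at about 50% in these data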;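 also: plate controls were negative control wells for no effect and 2.5 mM tranylcypromine positive control for full effect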
PLAP activator = activates human placental alkaline phosphatase; actives 1.2% (n = 96,000); purified PLAP enzyme, luminescent substrate read-out; active compounds read high; activation fold at 20 µM; P05187; in the data active = activation fold above about 2
* = called active by the depositor.

SMILES	CYP2C9 inhib	CYP2C19 act	CYP2C9 activ	CYP2C19 inhib	PLAP activator
CC(C)CNC(=O)COC(=O)c1cc(Cl)cc(Cl)c1N	-93.6	0.3	1.9	65.7*	0.8
O=C(CSc1nnnn1-c1ccc(F)cc1)NC1CCCCC1	-3.6	0.7	1	30.0	0.9
COc1ccc(OC)c(S(=O)(=O)N2CCC(C(=O)N3CCN(Cc4ccccc4)CC3)CC2)c1	54.9*	0.6	0.5	41.7	1.5
O=c1cc(-c2ccccc2)nc(N2CCN(Cc3ccc4c(c3)OCO4)CC2)[nH]1	48.4	0.6	0.5	37.7	1.2
Cc1ccc(NC(=O)C(C)N2C(=O)c3ccccc3C2=O)cc1 (stereo unspecified)	24.5	0.6	0.8	40.6	0.9
COCCCNC(=S)NC1CC2CCCC(C1)N2Cc1ccco1 (stereo unspecified)	-13.5	1	1.1	3.8	1.3
CC(=O)Nc1ccccc1-c1nnc(SCc2ccccc2Cl)[nH]c1=O	99.0*	0.9	0	5.5	1.4
COc1ccc(C(=O)c2sc(Nc3cccc(OC)c3)c(C(=O)Nc3cccc(C)c3C)c2N)cc1	52.0*	0.6	0.5	39.8	1.6
CC1CN(S(=O)(=O)c2cccc(C(=O)OCc3cc(=O)oc4cc(O)ccc34)c2)CC(C)O1 (stereo unspecified)	82.7*	0.3	0.2	68.6*	1.5
CC(C)(CNc1ccc([N+](=O)[O-])cc1Cl)CNS(C)(=O)=O	44.2	0.5	0.6	54.6*	1.2
Cc1ccc(NC(=O)CC2S/C(=N/c3nccs3)N(C)C2=O)c(C)c1 (stereo unspecified)	97.9*	0	0	95.6*	0.9
CC(Cc1ccccc1)N/C=C1\CC(=O)NC1=O (stereo unspecified)	-11.3	1.1	1.1	-11.0	1
COc1cc(NC(=O)c2ccccc2Cl)c(OC)cc1NC(=O)CN1CCOCC1	44.7	0.9	0.6	13.1	1.5
Cc1ccc(-n2c(CNc3ccc(F)cc3)nnc2SCC(=O)N2CCCC2)cc1	-3.3	1.1	1	-11.6	1.5
COc1ccc(N(C(=O)COc2ccccc2OC)S(=O)(=O)c2ccc(C)cc2)cc1	52.4*	0.6	0.5	39.5	0.8
N#Cc1cc(-c2ccccc2)c[nH]c1=O	10.7	1.1	0.9	-8.6	1.2
CC(C)(C)N1CC(c2nc3ccccc3n2Cc2ccccc2)CC1=O (stereo unspecified)	78.8*	0.5	0.2	49.5	1.6
Cc1cnc(C(=O)Nc2nccs2)cn1	-7.1	1	1.1	-1.7	1.4
Cc1ccc2cc3cc(C(=O)NCCCN4CCc5ccccc5C4)oc3nc2c1	13.2	0.4	0.9	64.0*	1.4
Cc1noc(C)c1COc1cccc(C(=O)N2CCN(C/C=C/c3ccccc3)CC2)c1	87.5*	0.1	0.1	89.7*	1.5
CC(C)NC(=O)CSc1nnc2sc3ccccc3n12	-62.5	0.9	1.6	12.7	0.8
CC1CN(c2c3c(nc4ncnn24)CCCC3)CC(C)O1 (stereo unspecified)	-4.7	1.1	1	-12.3	1
COc1cc(/C=N/NC(=O)CSc2cc(C)c(Br)cc2C)ccc1O	76.1*	1	0.2	4.8	1.7
CC(C)(C)C(=O)Nc1cccc(C(=O)c2cccc(NC(=O)C(C)(C)C)c2)c1	21.8	0.5	0.8	54.8*	0.9
COC(=O)c1c(NC(=O)c2ccoc2C)sc2c1CCC2	7.1	0.9	0.9	7.4	1
SMILES	CYP2C9 inhib	CYP2C19 act	CYP2C9 activ	CYP2C19 inhib	PLAP activator
CC1C(=O)C(C)C(c2ccc3c(c2)OCO3)NC1c1ccc2c(c1)OCO2 (stereo unspecified)	72.5*	0	0.3	97.4*	0.8
Cc1cccn2c(=O)c(C=Nc3c(C)n(C)n(-c4ccccc4)c3=O)c(N3CCCC3)nc12	15.2	0.9	0.8	11.4	1.6
CC(C)c1ccc(/C=N/NC(=O)CN(c2cccc(Cl)c2Cl)S(C)(=O)=O)cc1	1.4	1.1	1	-6.9	1.1
CC[C@@H](C(=O)n1nc(C)cc1C)[C@H](NS(=O)(=O)c1ccc(C)cc1)c1ccccc1	-2.9	0.5	1	47.0	0.9
O=C(N/N=C/c1ccccn1)c1ccc(Br)o1	13.7	0.9	0.9	8.4	2.4*
Cc1ccccc1NS(=O)(=O)c1ccc(NC(=O)c2ccco2)cc1	35.8	0.8	0.6	21.1	0.8
COc1ccc2[nH]c3c(=O)n(CCCCC(=O)N4CCCC4)c(=S)[nH]c3c2c1	59.9*	0.7	0.4	31.0	1.1
Cc1ccc2c(c1)NC(=O)C(CC(=O)NCCCN1CCN(c3cc(C)ccc3C)CC1)O2 (stereo unspecified)	10.7	0.9	0.9	7.1	1.6
CCC(=C(c1ccc(OC)cc1)c1ccc(OC)cc1)c1cn(CC(O)CN2CCN(C)CC2)c2ccccc12 (stereo unspecified)	70.4*	0.9	0.3	6.9	1.8
O=C(NCc1ccc(Cl)cc1)c1cccnc1	7.6	0.3	0.9	65.9*	0.9
COc1cc2cc(CN(C(=O)NC3CCCCC3)C3CCCC3)c(=O)[nH]c2cc1OC	5.5	1	0.9	-3.3	1.4
N#Cc1cc2cc3c(cc2nc1N1CCOCC1)OCO3	8.0	0.5	0.9	54.7*	0.7
c1ccc(N2CCN(c3ccccc3)C2c2ccncc2)cc1	89.7*	0.1	0.1	86.7*	1.1
CS(=O)(=O)Cc1nc2ccccc2oc1=O	44.6	0.4	0.6	63.9*	1.4
CNC(=O)CSc1nnc(-c2ccc(S(=O)(=O)N3CCCC3)cc2)n1-c1cccc(C)c1C	87.7*	0.8	0.1	18.0	1.6
COc1ccc(Oc2nc(C)cc(C)c2S(=O)(=O)c2ccc(C)cc2)cc1	33.8	0.7	0.7	30.9	1.1
Cc1nc(N2CCN(Cc3ccccc3)CC2)nc2c1C(=O)CCC2	32.7	0.5	0.7	54.8*	1.5
CN(C)C(=O)Cn1cnc2c(cnn2-c2ccccc2Cl)c1=O	0.0	0.9	1	7.2	1.2
c1ccc(-n2ncc3c(N4CCN(CCOc5cccc6ccccc56)CC4)ncnc32)cc1	76.5*	0.5	0.2	48.0	1.5
COC(=O)c1cccc(N(C(=O)c2cnccn2)C(C(=O)NCc2ccccc2)c2ccco2)c1 (stereo unspecified)	47.7	0.3	0.5	71.4*	1.6
COc1cccc2cc(C(=O)N3CCN(C/C=C/c4ccccc4)CC3)c(=O)oc12	-186.7	0.6	2.9*	35.4	1.6
COc1cc(NC(=O)CCCC(=O)OCC(F)(F)C(F)F)nc(OC)n1	-32.2	0.2	1.3	75.8*	1.2
O=C(Cn1c(SCC(=O)NC2CCCC2)nnc1-c1ccncc1)Nc1ccc2c(c1)OCO2	90.6*	0.1	0.1	90.7*	1.1
CCn1c(-c2ccc(-c3ccccc3)cc2)c[nH]c1=S	19.2	0.2	0.8	81.3*	0.9
COc1ccc2[nH]c(=O)c(C(c3nnnn3C3CCCC3)N3CCN(Cc4ccc5c(c4)OCO5)CC3)cc2c1 (stereo unspecified)	83.8*	1.1	0.2	-7.9	2*
Cc1cc(N2CCN(C(=O)c3ccco3)CC2)n2nc(-c3cccc(Cl)c3)cc2n1	38.6	0.8	0.6	21.6	1.6
O=C(Nc1ccc(Cl)c(Cl)c1)N1CCSC1c1ccco1 (stereo unspecified)	59.1*	0.6	0.4	43.1	0.8
CC(CC(=O)Nc1ccc(Cl)c([N+](=O)[O-])c1)c1ccccc1 (stereo unspecified)	73.5*	0.2	0.3	75.9*	0.8
CC1=CCC2C(=O)N(C(C)c3ccccc3)C(=O)C2C1 (stereo unspecified)	11.0	0.1	0.9	93.8*	1.2
